The source made the active and inactive calls.
Key:
[1] = tested on: Plasmodium falciparum Sir2 (PF13_0152, Sir2A); assay: Plasmodium falciparum Sir2A binding compounds – biochemical, small-molecule microarray, 635 nm fluorescence, primary screen (AID 1098); details: fluorescence 635 nm, higher = more signal;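 also: score merges spot fluorescence intensity with its signal-to-noise ratio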
[2] = probe aDKK1 binding to arrayed compounds – biochemical, biotinylated probe, 635/667 nm fluorescence, primary screen (AID 1099); details: small-molecule microarray, higher = more signal;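 also: score merges 667nm spot fluorescence with signal to noise across triplicate slides; reference of the scale not given here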
[3] = probe aCHRDL2 binding to arrayed compounds – biochemical, biotinylated probe, 635/667 nm fluorescence, primary screen (AID 1100); details: small-molecule microarray, higher = more signal
[4] = change in splice reporter luminescence, either direction, cell-based, HEK293, spliceosome inhibition project, primary screen (AID 1101); details: HEK293 splicing luciferase reporter, 24 h, higher = more signal, called active from +8 up or from −8 down;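 also: HEK293 cells carrying a splicing-competent luciferase reporter gene; test concentration not given here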
[5] = biological target: Fibroblast growth factor 10 (Homo sapiens) (UniProt O15520); assay: compounds binding fibroblast growth factor 10 – biochemical, small-molecule microarray, 635 nm fluorescence, primary screen (AID 1102); details: FGF10 binding, fluorescence 635 nm, higher = more signal
Fibroblast growth factor 10 (Homo sapiens), sequence (O15520 whole entry, looked up): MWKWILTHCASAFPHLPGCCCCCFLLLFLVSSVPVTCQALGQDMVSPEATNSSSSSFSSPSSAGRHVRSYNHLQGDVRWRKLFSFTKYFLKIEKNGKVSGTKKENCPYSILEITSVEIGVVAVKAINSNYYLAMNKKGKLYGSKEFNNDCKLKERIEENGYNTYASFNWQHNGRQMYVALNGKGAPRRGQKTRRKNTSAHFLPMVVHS

[6] = tested on: glycogen synthase kinase-3 (GSK3A per assay name; protocol says GSK3B); assay: compounds binding glycogen synthase kinase-3 – biochemical, small-molecule microarray, 635 nm fluorescence, GSK3A, primary screen (AID 1103); details: fluorescence 635 nm, higher = more signal; also: the record names both GSK3A and GSK3B
[7] = biological target: Epidermal growth factor receptor (Homo sapiens) (UniProt P00533); assay: compounds binding epidermal growth factor receptor – biochemical, small-molecule microarray, 635 nm fluorescence, primary screen (AID 1104); details: EGFR binding, higher = more signal;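 also: score merges 667 nm emission intensity with spot signal to noise over triplicate slides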
Epidermal growth factor receptor (Homo sapiens), sequence (P00533 whole entry, looked up): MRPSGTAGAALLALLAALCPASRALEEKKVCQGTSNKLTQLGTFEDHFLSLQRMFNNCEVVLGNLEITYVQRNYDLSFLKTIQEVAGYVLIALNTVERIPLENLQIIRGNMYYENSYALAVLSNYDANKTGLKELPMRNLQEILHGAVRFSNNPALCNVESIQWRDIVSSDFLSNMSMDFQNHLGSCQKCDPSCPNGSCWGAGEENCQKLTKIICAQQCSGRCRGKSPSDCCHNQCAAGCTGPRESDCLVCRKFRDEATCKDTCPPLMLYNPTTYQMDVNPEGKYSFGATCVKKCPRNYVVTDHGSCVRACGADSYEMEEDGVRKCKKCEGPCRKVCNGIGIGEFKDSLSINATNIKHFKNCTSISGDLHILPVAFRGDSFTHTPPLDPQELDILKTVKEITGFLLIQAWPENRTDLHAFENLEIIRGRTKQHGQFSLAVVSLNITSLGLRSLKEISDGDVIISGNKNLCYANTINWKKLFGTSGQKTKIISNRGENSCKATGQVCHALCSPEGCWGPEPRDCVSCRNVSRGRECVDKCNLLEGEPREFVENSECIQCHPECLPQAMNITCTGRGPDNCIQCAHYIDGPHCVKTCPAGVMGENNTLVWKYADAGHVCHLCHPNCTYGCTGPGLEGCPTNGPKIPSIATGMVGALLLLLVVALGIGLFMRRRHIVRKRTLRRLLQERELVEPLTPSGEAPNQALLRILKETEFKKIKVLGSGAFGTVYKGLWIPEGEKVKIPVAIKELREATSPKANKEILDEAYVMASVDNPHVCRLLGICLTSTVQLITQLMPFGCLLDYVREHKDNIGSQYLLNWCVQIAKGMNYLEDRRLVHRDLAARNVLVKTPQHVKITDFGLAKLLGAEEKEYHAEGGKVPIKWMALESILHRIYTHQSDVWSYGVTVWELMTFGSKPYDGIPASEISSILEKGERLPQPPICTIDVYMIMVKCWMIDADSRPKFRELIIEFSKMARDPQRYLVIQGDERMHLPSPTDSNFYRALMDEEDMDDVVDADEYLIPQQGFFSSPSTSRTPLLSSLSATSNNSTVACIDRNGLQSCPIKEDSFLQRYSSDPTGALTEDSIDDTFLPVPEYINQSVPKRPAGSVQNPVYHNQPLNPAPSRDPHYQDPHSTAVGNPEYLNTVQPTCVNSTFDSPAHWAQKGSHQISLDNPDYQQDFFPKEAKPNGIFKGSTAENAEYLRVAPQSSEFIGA

[8] = biological target: Follistatin-related protein 3 (Homo sapiens) (UniProt O95633); assay: compounds binding follistatin-related protein 3 – biochemical, small-molecule microarray, 635 nm fluorescence, primary screen (AID 1105); details: FSTL3 binding, higher = more signal;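 also: score merges emission near 667 nm and signal to noise per printed spot across three slides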
Follistatin-related protein 3 (Homo sapiens), sequence (O95633 whole entry, looked up): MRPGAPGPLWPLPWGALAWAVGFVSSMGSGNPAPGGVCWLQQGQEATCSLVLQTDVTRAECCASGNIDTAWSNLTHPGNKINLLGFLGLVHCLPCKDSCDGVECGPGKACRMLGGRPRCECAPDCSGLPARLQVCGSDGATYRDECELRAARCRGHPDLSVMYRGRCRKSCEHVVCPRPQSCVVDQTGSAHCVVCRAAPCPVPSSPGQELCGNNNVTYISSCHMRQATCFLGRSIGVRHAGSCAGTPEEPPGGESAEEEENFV

[9] = biological target: Dickkopf-related protein 1 (Homo sapiens) (UniProt O94907); assay: small molecules binding DKK1 protein – biochemical, small-molecule microarray, 635 nm fluorescence scan, primary screen (AID 1106); details: higher = more signal;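 also: score merges emission near 667 nm with signal to noise over three replicate slides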
Dickkopf-related protein 1 (Homo sapiens), sequence (O94907 whole entry, looked up): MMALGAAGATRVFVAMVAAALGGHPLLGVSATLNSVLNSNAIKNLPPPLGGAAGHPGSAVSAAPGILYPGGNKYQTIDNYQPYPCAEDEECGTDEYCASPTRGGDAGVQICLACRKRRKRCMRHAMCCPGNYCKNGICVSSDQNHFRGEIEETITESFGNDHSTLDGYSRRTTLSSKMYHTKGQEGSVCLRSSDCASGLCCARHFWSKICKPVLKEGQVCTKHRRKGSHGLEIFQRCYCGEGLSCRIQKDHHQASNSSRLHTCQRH

[10] = tested on: Inhibin beta A chain (activin A); assay: small molecules binding activin A – biochemical, small-molecule microarray, 635 nm fluorescence scan, primary screen (AID 1107); details: INHBA, higher = more signal;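 also: mouse activin A protein probed at 4.33 µg/mL on printed slides; score merges bound-protein fluorescence near 667 nm with spot signal-to-noise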

Row | SMILES | composite z-score [1] | composite z-score [2] | composite z-score [3] | z-score [4] | composite z-score [5] | composite z-score [6] | composite z-score [7] | composite z-score [8] | composite z-score [9] | composite z-score [10]
1 | CC(C)[Si](C#C[Si](C(C)C)(C(C)C)C(C)C)(O[C@H](C)c1cn(Cc2ccccc2)nn1)C(C)C | 0.733 | -0.0531 | -0.252 | -0.9 (inactive) | 0.584 | 0.856 | 0.361 | 0.688 | 0.0811 | -0.353
2 | O=C1[C@@]23C=C(Br)[C@H](C[C@@H]2COC3)[C@]12CO2 | -1.5 | -0.183 | -0.188 | 1.91 (inactive) | -0.573 | -0.88 | -1.24 | -0.858 | -0.297 | 1.69
3 | C=C(CCCC)/C(=C/C[C@@H](OC(C)=O)c1cccc(OCCO)c1)c1cnc2ccccc2c1 | 0.462 | -0.14 | 0.0854 | 1.17 (inactive) | 1 | -0.518 | 0.12 | 1.12 | 0.312 | 1.58
4 | COCCCNC(=O)[C@@]1(Cc2ccccc2CN=[N+]=[N-])N=C(c2ccc(OCCCO)cc2)O[C@H]1c1ccccc1CN=[N+]=[N-] | 1.25 | 0.616 | 1.09 | -1.51 (inactive) | 1.43 | 0.186 | -0.334 | 0.299 | -0.629 | 0.849
5 | CCCCCN1CC=CC23O[C@@H]4C=CCOC(=O)[C@@H]4[C@H]2C(=O)N(C(C)CO)[C@@H]3C1=O (stereo not given in full) | 1.4 | -0.162 | 0.381 | 1.03 (inactive) | -0.571 | -0.831 | -1.44 | -1.25 | -0.693 | -0.469
6 | COc1ccc(C(=O)Nc2cccc(CN3C(=O)[C@]4(O[C@H](CCn5cc(CCO)nn5)[C@@H]([Si](C)(C)c5ccc(OC)cc5)[C@@H]4C)c4ccccc43)c2)cc1 | 0.83 | 0.601 | 0.127 | 2.05 (inactive) | 0.17 | 0.495 | 0.529 | 1.01 | 0.201 | 1.55
7 | O=C1C2C=CC(C(O)c3cc(C(F)(F)F)cc(C(F)(F)F)c3)N(Nc3ccccc3)C2C(=O)N1c1ccccc1 (stereo not given) | 1.24 | 0.723 | 0.433 | -2.9 (inactive) | -0.239 | 0.22 | -0.303 | -0.154 | -0.667 | 1.01
8 | CC(C)NC(=O)[C@@H]1c2ccccc2C(=O)N(C(C)C)[C@H]1c1ccc(CO)cc1 | -0.509 | -0.29 | 0.91 | -0.0664 (inactive) | -0.633 | 0.134 | -1 | -0.994 | -1.72 | -0.751
9 | Cc1ccc(S(=O)(=O)N2C[C@@H](C(=O)O)[C@H](Sc3ccccc3)C[C@H]2c2ccccc2)cc1 | 1.47 | 0.707 | 0.999 | 1.64 (inactive) | 1.15 | 0.586 | 0.14 | 1.29 | -0.503 | 0.49
